High-throughput results (PubChem BioAssay)
The list is not random: actives were taken first. Their share in the collection is about 3.7%.
PfHsp90 yeast 2 = inhibits growth of yeast expressing Plasmodium falciparum Hsp90; S. cerevisiae expressing PfHsp90, BacTiter-Glo ATP, 48 h; yeast lacking PDR1 and PDR3 efflux regulators; inhibition, % at 9.4 µM; 310,000 compounds, 0.32% hits;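 active means every replicate shows inhibition above about 80%, whatever the replicate mean, limit read from the data; inconclusive means mean inhibition reaches the set limit but some replicate falls short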;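 further: 0% = DMSO neutral controls and 100% = 20 µM radicicol positive controls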
tim23-1 inh = growth inhibitors of tim23-1 mutant yeast | S. cerevisiae tim23-1 growth, BacTiter-Glo luminescence, 24 h | 330,000 compounds, 1.3% hits | AID 463212 | inhibition, % at 20 µM;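 active means growth inhibition of the mutant yeast at or above 50%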;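 further: temperature-sensitive mutant grown at 25 °C; plate controls were DMSO-treated mutant yeast for no effect and medium wells lacking yeast for full effect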
tim10-1 inh = tim10-1 yeast growth inhibition; S. cerevisiae tim10-1 ts strain growth, BacTiter-Glo, 24 h; inhibition, % at 20 µM; 330,000 compounds, 2.2% hits;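 active means inhibition of at least 40%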;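 further: mutant grown at 25 °C; 0% = DMSO wells with yeast and 100% = wells holding no yeast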
TIM10 inh = TIM10 yeast growth inhibition; 330,000 compounds, 1.4% hits; S. cerevisiae TIM10 strain growth, BacTiter-Glo luminescence, 24 h; inhibition, % at 10 µM;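 active means inhibition of 40% or more at the single tested concentration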;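 further: wild-type TIM10 isogenic control strain grown at permissive 25 °C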
Rce1 inhib = blocks yeast Ras-converting enzyme | Q03530 | yeast membranes, quenched prenylated peptide cleavage fluorescence | calls only | 290,000 compounds, 0.27% hits;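 active means fall in fluorescence gain of 50% or more versus controls, with final raw signal at or below 3038400; inconclusive means same 50% fall but final raw signal above 3038400; inactive means fall in fluorescence gain under 50%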;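 further: plate controls were neutral control wells for no effect and wells lacking membranes for full effect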
Target sequence (Q03530 whole entry, looked up): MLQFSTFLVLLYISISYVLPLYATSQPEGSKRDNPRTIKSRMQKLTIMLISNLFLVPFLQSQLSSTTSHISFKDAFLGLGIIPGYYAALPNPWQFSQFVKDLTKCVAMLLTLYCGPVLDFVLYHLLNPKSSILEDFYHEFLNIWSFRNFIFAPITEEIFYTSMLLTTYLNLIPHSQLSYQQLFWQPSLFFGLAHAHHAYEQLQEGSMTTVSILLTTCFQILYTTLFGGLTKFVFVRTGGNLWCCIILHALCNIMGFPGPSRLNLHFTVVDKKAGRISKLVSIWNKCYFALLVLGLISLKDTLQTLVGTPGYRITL
tim10-1 confirm = tim10-1 yeast growth inhibition, confirmed. 7,400 compounds, 56% hits. shares compounds with tim10-1 inh. S. cerevisiae tim10-1 ts strain growth, BacTiter-Glo, 24 h. inhibition, % at 20 µM;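 active means inhibition of yeast growth at or above a set limit in either of two repeat tests at 20 µM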;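 further: tim10-1 mutant grown at permissive 25 °C to find synthetic lethal compounds; 0% = DMSO yeast wells and 100% = medium wells without yeast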
Starred values were filed as active, the others as inactive; i = inactive; ? = inconclusive; · = not tested or not shown; + = active, no number.

SMILES	PfHsp90 yeast 2	tim23-1 inh	tim10-1 inh	TIM10 inh	Rce1 inhib	tim10-1 confirm
CCOC(=O)C1CN(S(=O)(=O)c2cccc(C(F)(F)F)c2)c2cc(CC(=O)OC)ccc2O1 (configuration not stated)	-17.5	18.5	46.5*	7.0	i	24.8
COc1ccc(-c2cc(=O)oc3cc(OC(=O)C4CCCCC4)c(Cl)cc23)cc1	-61.0	36.8	44.0*	38.1	i	36.1*
CCOC(=O)c1sc(NC(=O)CC)nc1C	10.0	20.2	14.6	1.5	i	·
CCN1/C(=C\C=C(C(C)=O)C(C)=O)Sc2ccccc21	29.8	8.3	6.6	20.2	i	·
CCCC(=O)Nn1cnc2c(c1=O)C1(CCCC1)Cc1ccccc1-2	-30.0	35.2	45.3*	25.0	i	36.4*
CN(C)c1nc(=NCc2cccs2)ss1	-21.1	·	·	·	·	·
COc1ccc(Br)cc1CN(C)CC(=O)Nc1c(Cl)cccc1Cl	17.1	40.9	29.9	19.4	i	·
CCOc1cc(/C=C2\N=C(C)OC2=O)cc(Br)c1OCC(=O)OC	·	26.3	43.7*	15.8	i	10.2
Cc1ccc(C)c(NC(=S)NNC(=O)c2cc3c(s2)CCC(C)C3)c1 (configuration not stated)	3.5	32.8	44.1*	22.3	i	33.7*
O=CN1CCN(C(C(=O)NC2CCCCC2)c2ccc(Cl)cc2)CC1 (configuration not stated)	1.5	13.4	-1.5	-10.9	i	·
CCc1ccccc1N1CC(C(=O)Nc2cc(S(=O)(=O)N3CCCC3)ccc2Cl)CC1=O (configuration not stated)	-2.2	17.5	9.2	-2.8	·	·
Cc1cc(/C=N/n2cnnc2)c(C)n1-c1ccc(OCc2ccccc2F)cc1	-44.8	36.4	45.8*	39.4	i	-2.6
O=[N+]([O-])c1ccc(NN=Cc2cccc3ccccc23)nc1	2.0	·	·	·	·	·
COc1ccccc1-c1cc(C(F)(F)F)nc(S(=O)(=O)CCCC(=O)N2CCOCC2)n1	-48.8	33.2	40.2*	30.1	i	17.6
CCCCSCCCNC(=S)Nc1ccccc1C	-4.3	-9.6	32.4	8.0	i	·
O=C1N=C(N2CCc3ccccc3C2)S/C1=C\c1cccc(O)c1	-26.5	34.9	23.1	27.9	i	·
Cc1ccc(OCCNc2cc(N3CCN(CCO)CC3)ccc2[N+](=O)[O-])cc1C	24.6	35.2	43.2*	17.3	i	22.7
C/C(=N\NC(=O)c1nnn(-c2nonc2N)c1CN1CCCCC1)c1ccccc1O	-9.8	30.6	24.7	31.5	i	·
Clc1ccccc1-c1nnc2sc(-c3ccc(Br)o3)nn12	-11.9	37.3	40.2*	24.9	i	29.8*
CC(=O)Oc1ccc2c(=O)oc(-c3ccccc3C)nc2c1	-13.4	40.8	44.3*	20.4	i	39.5*
N/C(=N\OC(=O)c1ccccc1Cl)c1cccc([N+](=O)[O-])c1	6.1	23.3	50.1*	27.7	i	65.8*
O=C(Nc1ccc(-c2noc(CCc3ccccc3)n2)cc1)c1cccnc1	21.8	35.8	-1.6	8.1	i	·
O=C(O)c1ccc(S(=O)(=O)N2CCSCC2)cc1	10.8	12.0	0.1	8.8	i	·
CCC1CCCCN1S(=O)(=O)c1ccc(NC(=O)c2nc(S(C)(=O)=O)ncc2Cl)cc1 (configuration not stated)	3.4	38.3	53.7*	23.8	i	8.9
Cc1ccc(C)c(NC(=S)NNC(=O)c2csc(C(C)C)c2)c1	·	17.2	40.2*	21.6	i	34.1*
SMILES	PfHsp90 yeast 2	tim23-1 inh	tim10-1 inh	TIM10 inh	Rce1 inhib	tim10-1 confirm
Cc1cc(C)c(-c2c(O)c3cccc4c3n(c2=O)CCC4)c(C)c1	-11.0	47.3	47.1*	14.8	i	26.0
COc1ccc(CN(C)S(=O)(=O)c2ccc3c(c2)OCCO3)cc1	10.8	36.0	47.5*	17.0	i	20.5
C#CC[N+]1(CC#Cc2ccc(C)cc2)CCCCC1	14.7	5.7	1.9	-9.8	i	·
O=C1N(Cc2cccc(Cl)c2)C[C@@H]2C[C@@H](c3c[nH]c4ccccc34)N3CCC[C@@]123	-14.7	12.4	10.8	-7.8	i	·
Cc1csc(NC(=O)C2CC(=O)N(c3ccc(C)c(C)c3)C2)n1 (configuration not stated)	-8.0	13.6	-0.1	19.3	i	·
COCC1CCN(C(=O)c2cc(COc3ccc4c(c3)CCCC4)on2)C1 (configuration not stated)	-19.1	24.3	40.2*	12.0	i	19.5
CCCc1cc(-c2n[nH]c(=S)n2-c2cccc(C)c2)cs1	-29.5	48.5	46.0*	27.9	i	39.2*
CCOc1ccc(Nc2nc(N)nc(CCl)n2)cc1	2.1	23.4	24.3	22.7	i	·
COC(=O)[C@@]12CCCN1[C@H](c1ccc(-c3ccc(C(C)=O)cc3)c(OC)c1)[C@H]1C(=O)N(C)C(=O)[C@H]12	-32.9	11.7	8.8	9.5	·	·
C/C(=N\Nc1ncc(Cl)cc1Cl)c1ccccn1	107.9*	·	·	·	i	·
Nc1ccc(CSc2ccc(Cl)cc2)c(Cl)c1	19.0	·	·	·	·	·
CCOc1c2c(nc3ccc(Cl)cc13)CCC2	14.7	35.1	41.4*	6.6	i	31.5*
COc1ccc(S(=O)(=O)Cc2ccc(C(=O)N3CCN(c4cc(C)ccc4C)CC3)o2)cc1	-4.0	28.9	45.3*	12.5	i	-4.8
COc1ccc(-c2c(-c3ccsc3)oc3ccc(N4CCOCC4)cc23)cn1	-10.8	9.3	7.1	6.3	+	·
CC1CCCCC1NC(=O)COc1cccnc1[N+](=O)[O-] (configuration not stated)	-14.1	6.2	4.3	-7.7	·	·
COc1c(O)cc2c(c1O)[C@@H]1O[C@H](CO)[C@@H](O)[C@H](O)C1OC2=O (some centres not stated)	-12.2	-28.7	-23.6	-25.2	i	·
CC1CN(S(=O)(=O)c2cccc(C(=O)Nc3ccccc3N3CCCC3)c2)CC(C)O1 (configuration not stated)	·	28.0	21.6	9.2	i	·
COc1ccc2c(c1)c1nc(SCC(C)C)n(CCO)c(=O)c1n2C	-11.0	9.4	0.3	5.3	i	·
COc1cc(-c2cc(=O)c3c(O)c(OC)c(OC)c(O)c3o2)ccc1O	3.2	22.4	18.0	3.9	i	·
O=C(NC(=S)Nc1ccccc1O)c1ccc(Cl)cc1Cl	-2.4	42.7	42.7*	12.0	·	26.8
Cc1ccc(N2C(=O)c3ccccc3C2C(=O)c2ccc(C)c(C)c2O)cc1 (configuration not stated)	26.9	41.3	20.6	11.6	·	·
CC(C)c1cc(C(C)C)c(S(=O)(=O)NNC(=O)c2ccncc2)c(C(C)C)c1	17.6	36.6	49.8*	33.3	i	21.2
Cc1nc2cc(Cl)ccc2n1-c1ccccc1	-0.9	24.0	47.3*	-3.9	i	18.5
Cc1nc(NC(=O)COC(=O)C2CC2C)c(Cl)cc1Cl (configuration not stated)	3.0	1.1	0.5	5.1	·	·
CC(C)(C)OC(=O)NCCCCCNC(=O)c1[nH]cnc1C(=O)NC1CCN(C(=O)OC(C)(C)C)CC1	·	15.2	13.4	10.3	·	·
CCOc1ccc(NC(=O)CSCc2cnn(-c3ccccc3)c2-n2cccc2)cc1	-5.9	29.0	43.9*	14.1	i	30.1*
O=C(Cn1cncc1-c1ccc([N+](=O)[O-])cc1)Nc1cccc2ccccc12	9.3	·	·	·	i	·
